# Data as given in PubChem BioAssay (NCATS).
# Results filed as inconclusive are left out. Where a call stands in place of a potency, no number is given. Activity calls are given as the source filed them. The call rests on the fitted dose curve; in most records, active means well fitted curve in the direction sought with a large enough effect; inconclusive means small, poorly fitted or top-dose-only effect, or another doubt; inactive means no such curve, though single readings can be large; an effect the other way counts as inactive or inconclusive.
# Columns and labels:
# [1] = qHTS of pediatric cancer cell lines to identify multiple opportunities for drug repurposing: Primary screen for Saos-2 cells (AID 1347097); further: nearly all actives have a fitted effect of over 40% in size
# Outline: (§1)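 Viability was measured as metabolically active cells after 48 hours of treatment, read by CellTiter-Glo luminescence. Compounds were tested at multiple final concentrations, giving concentration-response curves.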
# [2] = qHTS of pediatric cancer cell lines to identify multiple opportunities for drug repurposing: Primary screen for NB1643 cells (AID 1347099); further: nearly all actives have a fitted effect of over 50% in size
# Outline: as §1
# [3] = qHTS of pediatric cancer cell lines to identify multiple opportunities for drug repurposing: Primary screen for Rh18 cells (AID 1347102); further: nearly all actives have a fitted effect of over 65% in size
# Outline: (§2)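 Viability after 48 h compound treatment at 37C, 500-1,000 cells/well, read as ATP luminescence with CellTiter-Glo. Primary screens used 11-point (MIPE, 0.78 nM-46 µM) or 8-point (NPC, 0.59 nM-46 µM) final concentrations; follow-up screens used 11-point dilutions.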
# [4] = qHTS of pediatric cancer cell lines to identify multiple opportunities for drug repurposing: Primary screen for OHS-50 cells (AID 1347103); further: nearly all actives have a fitted effect of over 40% in size
# Outline: (§3)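 Cells (500-1,000/well) rested 5 h, then received compounds for 48 h; metabolically active cells were measured by CellTiter-Glo luminescence. Final concentrations spanned up to 46 µM (MIPE, 11-point) or 0.59 nM-46 µM (NPC, 8-point) in primary screens, 11-point in follow-ups.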
# [5] = qHTS of pediatric cancer cell lines to identify multiple opportunities for drug repurposing: Primary screen for control Hh wild type fibroblast cells (AID 1347106); further: nearly all actives have a fitted effect of over 55% in size
# Outline: as §2
# [6] = qHTS of pediatric cancer cell lines to identify multiple opportunities for drug repurposing: Primary screen for MG 63 (6-TG R) cells (AID 1347105); further: nearly all actives have a fitted effect of over 50% in size
# Outline: as §1
# [7] = qHTS of pediatric cancer cell lines to identify multiple opportunities for drug repurposing: Primary screen for BT-12 cells (AID 1347101); further: nearly all actives have a fitted effect of over 25% in size
# Outline: as §3
# [8] = qHTS of pediatric cancer cell lines to identify multiple opportunities for drug repurposing: Primary screen for RD cells (AID 1347104); further: nearly all actives have a fitted effect of over 55% in size
# Outline: as §1
# [9] = qHTS of pediatric cancer cell lines to identify multiple opportunities for drug repurposing: Primary screen for SK-N-SH cells (AID 1347098); further: nearly all actives have a fitted effect of over 65% in size
# Outline: as §3
# [10] = qHTS of pediatric cancer cell lines to identify multiple opportunities for drug repurposing: Primary screen for LAN-5 cells (AID 1347100)
# Outline: as §2
# Potency means the concentration at half of the fitted maximal effect.
structure (smiles),measurement,setting,value
CN(C/C=C/c1ccccc1)Cc1cccc2ccccc12,Potency,[1],23.7 µM (active)
same,Potency,[2],inactive
same,Potency,[3],inactive
same,Potency,[4],27.6 µM (active)
same,Potency,[5],inactive
c1ccc(-c2ccc(C(c3ccccc3)n3ccnc3)cc2)cc1 (stereo not given),Potency,[1],inactive
same,Potency,[3],inactive
same,Potency,[6],inactive
same,Potency,[5],inactive
COc1cc2c(cc1OC)C(=O)C(CC1CCN(Cc3ccccc3)CC1)C2 (stereo not given),Potency,[1],inactive
same,Potency,[7],inactive
same,Potency,[3],inactive
same,Potency,[8],inactive
same,Potency,[6],inactive
same,Potency,[5],inactive
O=C(Nc1ccc(Oc2ccc(Cl)cc2)c(Cl)c1)c1cc(I)cc(I)c1O,Potency,[7],inactive
same,Potency,[3],inactive
same,Potency,[5],inactive
CC/C(=C(/CC)c1ccc(O)cc1)c1ccc(O)cc1,Potency,[9],5.45 µM (active)
same,Potency,[4],15.5 µM (active)
same,Potency,[5],inactive
C[C@@H](CN(C)C)CN1c2ccccc2Sc2ccccc21,Potency,[2],inactive
same,Potency,[10],inactive
same,Potency,[4],21.9 µM (active)
same,Potency,[6],inactive
same,Potency,[5],inactive
COc1ccc(CN2CCN(C(c3ccc(F)cc3)c3ccc(F)cc3)CC2)c(OC)c1OC,Potency,[9],21.7 µM (active)
same,Potency,[2],inactive
same,Potency,[4],13.8 µM (active)
same,Potency,[6],inactive
same,Potency,[5],inactive
COC(=O)C1=C(C)NC(C)=C(C(=O)O[C@@H]2CCCN(Cc3ccccc3)C2)[C@@H]1c1cccc([N+](=O)[O-])c1,Potency,[9],30.7 µM (active)
same,Potency,[2],inactive
same,Potency,[4],19.5 µM (active)
same,Potency,[8],inactive
same,Potency,[5],inactive
Oc1ccc(Cl)c2cccnc12,Potency,[9],8.64 µM (active)
same,Potency,[10],21.1 µM (active)
same,Potency,[7],5.5 µM (active)
same,Potency,[6],inactive
same,Potency,[5],16.8 µM (active)
CN(C)CC/C=C1\c2ccccc2Sc2ccc(Cl)cc21,Potency,[2],inactive
same,Potency,[4],30.9 µM (active)
same,Potency,[6],inactive
same,Potency,[5],inactive
Clc1ccc2c(c1)CCc1cccnc1C2=C1CCNCC1,Potency,[2],inactive
same,Potency,[6],inactive
same,Potency,[5],inactive
CCCOC(C(=O)OC1CCN(C)CC1)(c1ccccc1)c1ccccc1,Potency,[2],inactive
same,Potency,[10],inactive
same,Potency,[7],inactive
same,Potency,[6],inactive
same,Potency,[5],inactive
CCOc1ccc(Cc2nccc3cc(OCC)c(OCC)cc23)cc1OCC,Potency,[7],6.17 µM (active)
same,Potency,[6],inactive
same,Potency,[5],inactive
CCCSS/C(CCO)=C(\C)N(C=O)Cc1cnc(C)nc1N,Potency,[7],inactive
same,Potency,[3],inactive
same,Potency,[4],21.9 µM (active)
same,Potency,[5],inactive
NC(=O)C(=O)N/N=C/c1ccc([N+](=O)[O-])o1,Potency,[2],21.1 µM (active)
same,Potency,[10],29.9 µM (active)
same,Potency,[5],inactive
C[C@@H]1CN(CCCn2c3ccccc3c3ccccc32)C[C@H](C)N1,Potency,[9],9.7 µM (active)
same,Potency,[2],inactive
same,Potency,[6],inactive
same,Potency,[5],inactive
Nc1ccc(C(=O)Nc2ccccc2N)cc1,Potency,[2],7.5 µM (active)
same,Potency,[10],6.68 µM (active)
same,Potency,[3],16.8 µM (active)
same,Potency,[4],6.17 µM (active)
same,Potency,[5],inactive
CC(=O)N/N=C/c1ccc([N+](=O)[O-])o1,Potency,[5],inactive
COc1c(C)c2c(c(O)c1C/C=C(\C)CCC(=O)O)C(=O)OC2,Potency,[7],0.692 µM (active)
same,Potency,[5],inactive
CC(C)N=C(N)/N=C(\N)Nc1ccc(Cl)cc1,Potency,[2],inactive
same,Potency,[10],inactive
same,Potency,[6],inactive
same,Potency,[5],inactive
C=C(CC)C(=O)c1ccc(OCC(=O)O)c(Cl)c1Cl,Potency,[9],17.2 µM (active)
same,Potency,[3],inactive
same,Potency,[4],inactive
same,Potency,[6],21.1 µM (active)
same,Potency,[5],inactive
COC1=CC(=O)C[C@@H](C)[C@]12Oc1c(Cl)c(OC)cc(OC)c1C2=O,Potency,[2],inactive
same,Potency,[8],inactive
same,Potency,[5],inactive
CC(C)=CCC1C(=O)N(c2ccccc2)N(c2ccccc2)C1=O,Potency,[10],29.9 µM (active)
same,Potency,[3],inactive
same,Potency,[8],inactive
same,Potency,[6],inactive
same,Potency,[5],inactive
CN(C(=O)CN(CCO)CC(=O)N(C)C(C)(C)Cc1ccccc1)C(C)(C)Cc1ccccc1,Potency,[7],12.3 µM (active)
same,Potency,[4],17.4 µM (active)
same,Potency,[8],inactive
same,Potency,[6],inactive
same,Potency,[5],inactive
Cc1c(C)n(Cc2ccccc2)c2ccc(C(=O)OCCN(C)C)cc12,Potency,[2],inactive
same,Potency,[10],inactive
same,Potency,[8],inactive
same,Potency,[5],inactive
Oc1c(I)cc(I)c2cccnc12,Potency,[2],inactive
same,Potency,[3],inactive
same,Potency,[5],inactive
CCCCCC=CCC=CCCCCCCCC(=O)OCC,Potency,[2],inactive
same,Potency,[10],inactive
same,Potency,[7],inactive
same,Potency,[3],inactive
same,Potency,[4],inactive
same,Potency,[8],inactive
same,Potency,[6],inactive
same,Potency,[5],inactive
COc1cc(-c2ccc(=O)[nH]n2)ccc1OC(F)F,Potency,[2],inactive
same,Potency,[10],inactive
same,Potency,[7],inactive
same,Potency,[3],inactive
same,Potency,[4],inactive
same,Potency,[5],inactive
Nc1ccn([C@@H]2O[C@H](CO)[C@@H](O)C2(F)F)c(=O)n1,Potency,[2],0.0422 µM (active)
same,Potency,[10],0.075 µM (active)
same,Potency,[3],inactive
same,Potency,[8],inactive
same,Potency,[5],inactive
C=C1C(=C/C=C2\CCC[C@]3(C)[C@@H]([C@H](C)/C=C/[C@@H](O)C4CC4)CC[C@@H]23)C[C@@H](O)C[C@@H]1O,Potency,[3],inactive
same,Potency,[4],30.9 µM (active)
same,Potency,[8],inactive
same,Potency,[6],inactive
same,Potency,[5],inactive
O=C(OCCOCCO)c1ccccc1Nc1cccc(C(F)(F)F)c1,Potency,[2],inactive
same,Potency,[3],inactive
same,Potency,[6],inactive
same,Potency,[5],inactive
C#C[C@]1(OC(C)=O)CC[C@H]2[C@@H]3CCC4=C[C@@H](OC(C)=O)CC[C@@H]4[C@H]3CC[C@@]21C,Potency,[9],inactive
same,Potency,[2],inactive
same,Potency,[3],inactive
same,Potency,[6],inactive
same,Potency,[5],inactive
CCCCCCc1ccc(O)cc1O,Potency,[2],inactive
same,Potency,[10],inactive
same,Potency,[7],inactive
same,Potency,[3],inactive
same,Potency,[8],inactive
same,Potency,[6],inactive
same,Potency,[5],inactive
COc1ccc(CCN2CCC(Nc3nc4ccccc4n3Cc3ccc(F)cc3)CC2)cc1,Potency,[9],6.12 µM (active)
same,Potency,[10],23.7 µM (active)
same,Potency,[8],26.6 µM (active)
same,Potency,[6],16.8 µM (active)
CCN(CCCCOC(=O)c1ccc(OC)c(OC)c1)C(C)Cc1ccc(OC)cc1 (stereo not given),Potency,[2],inactive
same,Potency,[10],inactive
same,Potency,[3],inactive
same,Potency,[8],inactive
same,Potency,[6],inactive
same,Potency,[5],inactive
CN1CCCC(CC2c3ccccc3Sc3ccccc32)C1 (stereo not given),Potency,[2],inactive
same,Potency,[10],23.7 µM (active)
same,Potency,[7],19.5 µM (active)
same,Potency,[4],24.6 µM (active)
same,Potency,[5],inactive
CC(=O)O[C@]1(C(C)=O)CC[C@H]2[C@@H]3C[C@H](C)C4=CC(=O)CC[C@]4(C)[C@H]3CC[C@@]21C,Potency,[2],inactive
same,Potency,[3],inactive
same,Potency,[4],24.6 µM (active)
same,Potency,[6],inactive
same,Potency,[5],inactive
Oc1c(Cl)cc(Cl)cc1Sc1cc(Cl)cc(Cl)c1O,Potency,[7],inactive
same,Potency,[3],inactive
same,Potency,[8],inactive
same,Potency,[5],inactive
O=C(N/N=C/c1ccccc1O)c1ccncc1,Potency,[2],3.35 µM (active)
same,Potency,[10],2.99 µM (active)
same,Potency,[7],6.17 µM (active)
same,Potency,[6],6.68 µM (active)
CCCCCCCCCCOCC(O)CN (stereo not given),Potency,[2],inactive
same,Potency,[3],23.7 µM (active)
same,Potency,[4],30.9 µM (active)
C#C[C@]1(O)CC[C@H]2[C@@H]3CCc4cc(OC5CCCC5)ccc4[C@H]3CC[C@@]21C,Potency,[9],17.2 µM (active)
same,Potency,[4],19.5 µM (active)
same,Potency,[5],inactive
CCOC(=O)[C@H](CCc1ccccc1)N[C@@H](C)C(=O)N1Cc2ccccc2C[C@H]1C(=O)O,Potency,[2],inactive
same,Potency,[10],inactive
same,Potency,[3],inactive
same,Potency,[4],inactive
same,Potency,[8],inactive
same,Potency,[6],inactive
same,Potency,[5],inactive
